Assay results taken from the supplement of paper PMC8253809.

tested on: DIPGX7 (H3.3 K27M diffuse intrinsic pontine glioma line); assay: growth inhibition (% activity, log2 RLU normalised to DMSO / staurosporine); higher = more growth inhibition; details: 33 µM
Summary of the method: (§1)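 On Geltrex-coated 384-well plates, pHGG cell lines and H9-derived neural stem cells were grown with approved drugs pinned in at a single final concentration of about 33 μM, in triplicate, for 7 days at 37 °C, 5% CO2. Per-plate normalisation of log2-transformed CellTiter-Glo luminescence to % activity between solvent and positive control wells followed. Each growth-inhibition value is the median over the replicates.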

SMILES	growth inhibition
NC(=O)c1ncn([C@@H]2O[C@H](CO)[C@@H](O)[C@H]2O)c1O	-0.185%
COc1cc2c(cc1O)CC[C@@H]1[C@@H]2CC[C@]2(C)[C@@H](O)CC[C@@H]12	9.77%
COc1ccccc1OCC(O)CO (configuration not stated)	-2.23%
CC(=O)O[C@H]1C(=O)[C@@]2(C)[C@H]([C@H](OC(=O)c3ccccc3)[C@]3(O)C[C@H](OC(=O)[C@H](O)[C@@H](NC(=O)c4ccccc4)c4ccccc4)C(C)=C1C3(C)C)[C@]1(OC(C)=O)CO[C@@H]1C[C@@H]2O	6.36%
CC1CNc2c(cccc2S(=O)(=O)N[C@@H](CCCNC(=N)N)C(=O)N2CC[C@@H](C)C[C@@H]2C(=O)O)C1 (some centres not stated)	-1.49%
N[C@@H]1CN(c2c(F)cc3c(=O)c(C(=O)O)cn([C@@H]4C[C@@H]4F)c3c2Cl)CC12CC2	1.79%
C=Cc1c(C)c2cc3nc(cc4[nH]c(cc5nc(cc1[nH]2)C(C)=C5CCC(=O)O)c(CCC(=O)OC)c4C)C1(C)C3=CC=C(C(=O)OC)C1C(=O)OC (configuration not stated)	0.254%
CN1CCN(CCCN2c3ccccc3Sc3ccc(C(F)(F)F)cc32)CC1	12.3%
CC(c1cc2ccccc2s1)N(O)C(N)=O (configuration not stated)	0.715%
CN1CCN(c2cc3c(cc2F)c(=O)c(C(=O)O)cn3-c2ccc(F)cc2)CC1	0.237%
CC1(C)S[C@@H]2[C@H](NC(=O)[C@H](NC(=O)N3CCNC3=O)c3ccccc3)C(=O)N2[C@H]1C(=O)O	-0.00643%
Cc1cccn2c(=O)c(-c3nnn[nH]3)cnc12	-0.946%
CC(C)(C(=O)O)c1ccc(C(O)CCCN2CCC(C(O)(c3ccccc3)c3ccccc3)CC2)cc1 (configuration not stated)	0.287%
CCOC(=O)CC(=O)N1CCSC1COc1ccccc1OC (configuration not stated)	3.11%
Cc1cnc(NC(=O)C2=C(O)c3ccccc3S(=O)(=O)N2C)s1	-0.44%
CC(C)(S)[C@@H](N)C(=O)O	5.5%
CCCCNC(=O)NS(=O)(=O)c1ccc(C)cc1	-0.647%
CCN1CCN(C(=O)NC(C(=O)NC2C(=O)N3C(C(=O)O)=C(CSc4nnnn4C)CSC23)c2ccc(O)cc2)C(=O)C1=O (configuration not stated)	-3.04%

tested on: DIPGX9 (diffuse intrinsic pontine glioma line); assay: as above; details: 33 µM
Summary of the method: as §1

SMILES	growth inhibition
Oc1ccc(/C=C/c2cc(O)cc(O)c2)cc1	1.48%
CN1C2CCCC1CC(NC(=O)c1nn(C)c3ccccc13)C2 (configuration not stated)	1.03%
CC(C)(C)c1nc(-c2cccc(NS(=O)(=O)c3c(F)cccc3F)c2F)c(-c2ccnc(N)n2)s1	1.94%
CC(C)OC(=O)C(C)(C)Oc1ccc(C(=O)c2ccc(Cl)cc2)cc1	2.82%
CC1CCc2cc(F)cc3c(=O)c(C(=O)O)cn1c23 (configuration not stated)	-0.551%
CC(=O)NC[C@H]1CN(c2ccc(N3CCOCC3)c(F)c2)C(=O)O1	1.07%
O=C(O)c1ccccc1	-0.0449%
Cc1ccnc2c1NC(=O)c1cccnc1N2C1CC1	-1.16%
Nc1nc2ccc(OC(F)(F)F)cc2s1	4.59%
CCOC(=O)c1ncn2c1CN(C)C(=O)c1cc(F)ccc1-2	4.52%
Nc1nccs1	1.18%
Cn1ccnc1S	-0.195%
N#C[C@@H]1C[C@@H]2C[C@@H]2N1C(=O)[C@@H](N)C12CC3CC(CC(O)(C3)C1)C2	0.435%
CC(C)CC(N)=O	-0.164%
COc1ccccc1OCC(O)COC(N)=O (configuration not stated)	0.273%
CCCc1cc(=O)[nH]c(=S)[nH]1	1.7%
CC1(C)O[C@@H]2C[C@H]3[C@@H]4CCC5=CC(=O)C=C[C@]5(C)[C@@]4(F)[C@@H](O)C[C@]3(C)[C@]2(C(=O)CO)O1	4.15%
CN(C)CCOC(c1ccccc1)c1ccccc1	-1.77%
CCOC(=O)c1c(CSc2ccccc2)n(C)c2cc(Br)c(O)c(CN(C)C)c12	0.402%
CS(=O)(=O)c1ccc(C2=C(c3ccccc3)C(=O)OC2)cc1	-1.51%

SMILES	growth inhibition
Fc1ccc([C@@H]2CCNC[C@H]2COc2ccc3c(c2)OCO3)cc1	-0.123%
NC(=O)c1ncn([C@@H]2O[C@H](CO)[C@@H](O)[C@H]2O)c1O	-0.234%
COc1cc2c(cc1O)CC[C@@H]1[C@@H]2CC[C@]2(C)[C@@H](O)CC[C@@H]12	16.5%
COc1ccccc1OCC(O)CO (configuration not stated)	-0.66%
CC(=O)O[C@H]1C(=O)[C@@]2(C)[C@H]([C@H](OC(=O)c3ccccc3)[C@]3(O)C[C@H](OC(=O)[C@H](O)[C@@H](NC(=O)c4ccccc4)c4ccccc4)C(C)=C1C3(C)C)[C@]1(OC(C)=O)CO[C@@H]1C[C@@H]2O	22%
CC1CNc2c(cccc2S(=O)(=O)N[C@@H](CCCNC(=N)N)C(=O)N2CC[C@@H](C)C[C@@H]2C(=O)O)C1 (some centres not stated)	0.277%
N[C@@H]1CN(c2c(F)cc3c(=O)c(C(=O)O)cn([C@@H]4C[C@@H]4F)c3c2Cl)CC12CC2	0.793%
C=Cc1c(C)c2cc3nc(cc4[nH]c(cc5nc(cc1[nH]2)C(C)=C5CCC(=O)O)c(CCC(=O)OC)c4C)C1(C)C3=CC=C(C(=O)OC)C1C(=O)OC (configuration not stated)	-0.022%
CN1CCN(CCCN2c3ccccc3Sc3ccc(C(F)(F)F)cc32)CC1	0.94%
CC(c1cc2ccccc2s1)N(O)C(N)=O (configuration not stated)	-0.313%
CN1CCN(c2cc3c(cc2F)c(=O)c(C(=O)O)cn3-c2ccc(F)cc2)CC1	1.68%
CC1(C)S[C@@H]2[C@H](NC(=O)[C@H](NC(=O)N3CCNC3=O)c3ccccc3)C(=O)N2[C@H]1C(=O)O	0.298%
Cc1cccn2c(=O)c(-c3nnn[nH]3)cnc12	0.426%
CC(C)(C(=O)O)c1ccc(C(O)CCCN2CCC(C(O)(c3ccccc3)c3ccccc3)CC2)cc1 (configuration not stated)	0.223%
CCOC(=O)CC(=O)N1CCSC1COc1ccccc1OC (configuration not stated)	1.18%
Cc1cnc(NC(=O)C2=C(O)c3ccccc3S(=O)(=O)N2C)s1	-0.195%
CC(C)(S)[C@@H](N)C(=O)O	-0.781%
CCCCNC(=O)NS(=O)(=O)c1ccc(C)cc1	1.33%
CCN1CCN(C(=O)NC(C(=O)NC2C(=O)N3C(C(=O)O)=C(CSc4nnnn4C)CSC23)c2ccc(O)cc2)C(=O)C1=O (configuration not stated)	-2.18%
